# Reference: PubChem BioAssay (NCATS)
# Results filed as inconclusive are left out. Entries that show only a call come without a potency. Calls of active or inactive are those of the source. The call rests on the fitted dose curve; in most records, active means well fitted activation curve with a large enough effect; inconclusive means small, poorly fitted or top-dose-only effect; inactive means flat fitted curve, though single readings scatter.
# Test: Primary redox qHTS assay for identification of artifact compounds. (AID 1845223)
# Details: Amplex Red/HRP redox cycling with DTT, fluorescence; series mostly up to 53.8 µM
# Outline: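 Redox-cycling detection via DTT (250 uM final) oxidation coupled to Amplex Red (25 uM)/HRP (250 mU/mL) in HBSS. 15 min preincubation plus 30 min after DTT, room temperature. Ex/Em 525/598 nm; 4-parameter Hill fit against DMSO and 10 uM DA3003.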
row,SMILES,Potency
1,CC(=O)O[C@H]1CC2C(COC(=O)CC(C)C)=CO[C@@H](OC(=O)CC(C)C)C2[C@]12CO2 (stereo partly drawn),inactive
2,O=C1COc2nccc(-c3ccccc3F)c2CN1Cc1cc(C(F)(F)F)cc(C(F)(F)F)c1,inactive
3,CC(C)(O)c1ccn2c(-c3ccc(F)c(-c4ccc(F)cc4C#N)c3)cnc2c1F,inactive
4,C[C@@H](Nc1ncnc2[nH]c(-c3ccc(O)cc3)cc12)c1ccccc1,inactive
5,Cc1csc(N(C(=O)CSc2ccc(-c3ccccc3)nn2)C2CC2)n1,inactive
6,CC12CCC(OC3OC(CO)C(O)C(O)C3OC3OC(CO)C(O)C(O)C3O)CC1CCC1C2CCC2(C)/C(=C3/COC(=O)C3)CCC12O (stereo not drawn),inactive
7,CCOc1nc(NC(=O)Cc2cc(OC)ccc2OC)cc(N)c1C#N,inactive
8,C/C(=C\CO[C@@H]1O[C@H](CO[C@H]2OC[C@](O)(CO)[C@H]2O)[C@@H](O)[C@H](O)[C@H]1O)C(C)(C)O,inactive
